Measured values published in PubChem BioAssay (Tox21).
Results filed as inconclusive are left out. Calls of active or inactive are those of the source. Unless noted, the call rests on the fitted dose curve; in most records, active means well fitted curve in the direction sought with a large enough effect in the repeat runs; inconclusive means weak or mixed curves; inactive means no such curve, though single readings can be large; an effect the other way counts as inactive or inconclusive. Where a SMILES comes first, the peptide text is derived from it.

Assays:
[1] = qHTS RealTime-Glo MT Cell Viability Assay in HEK293 cells - 24 hour (AID 1224886); further: top concentration of the series differs between compounds; nearly all actives have a fitted effect of over 50% in size
Outline: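 Assay medium contained NanoLuc luciferase plus cell-permeant prosubstrate, added with HEK293 cells at 600 cells/well. After 5 h at 37 C/5% CO2 compounds were added; plates stayed at 37 C for 40 h with serial luminescence reads.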

[2] = qHTS RealTime-Glo MT Cell Viability Assay in HEK293 cells - 8 hour (AID 1224887); further: top concentration of the series differs between compounds; nearly all actives have a fitted effect of over 50% in size
Outline: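 Luminescence, which tracks viable cell number through reduction of the prosubstrate to a NanoLuc substrate, was read over continuous 37 C culture. Cells (600/well) were premixed with reagent and rested 5 h before 23 nL of compound in DMSO was pinned.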

[3] = A CellTox Green Cytotoxicity Assay to monitor cytotoxicity in HEK293 cells - 16 hour (AID 1224888); further: nearly all actives have a fitted effect of over 35% in size
Outline: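 Fluorescence from a DNA-binding dye excluded by viable cells was measured repeatedly in the same HEK293 wells (600 cells/well) during continuous compound exposure at 37 C. Each assay gives one read point: 0, 8, 16, 24, 32 or 40 h.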

[4] = qHTS RealTime-Glo MT Cell Viability Assay in HepG2 cells - 0 hour (AID 1224889); further: nearly all actives have a fitted effect of over 50% in size
Outline: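 qHTS, HepG2, 600 cells/well, RealTime-Glo (NanoLuc + prosubstrate) added with cells; 5 h preincubation; DMSO compound addition; 37 C; luminescence at 0/8/16/24/32/40 h.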

[5] = A CellTox Green Cytotoxicity Assay to monitor cytotoxicity in HepG2 cells - 8 hour (AID 1224890); further: nearly all actives have a fitted effect of over 45% in size
Outline: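 Real-time cytotoxicity: fluorescence of a cell-impermeant cyanine dye binding DNA of dead HepG2 cells, measured repeatedly (0–40 h) during compound exposure at 37 C. Cells seeded 600/well with reagent, dosed after 5 h.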

[6] = qHTS assay to identify small molecule antagonists of the estrogen receptor alpha (ER-alpha) signaling pathway using the BG1 cell line in the presence of 0.1 nM 17-beta-estradiol - cell viability counter screen (AID 1259241); further: nearly all actives have a fitted effect of over 40% in size
Outline: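 VM7Luc4E2, 4,000 cells/well, phenol red-free medium + 10% charcoal-stripped FBS; 24 hr plating; cpd + 0.1 nM E2 final, 22 hr 37C/5% CO2; CellTiter-Fluor 30 min, fluorescence.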

[7] = qHTS assay to identify small molecule antagonists of the androgen receptor (AR) signaling pathway using the MDA cell line in the presence of 0.5 nM R1881 - cell viability counter screen (AID 1259242); further: nearly all actives have a fitted effect of over 45% in size
Outline: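 Live-cell protease activity was measured by CellTiter-Fluor fluorescence after 30 min. Before that, MDA-kb2 MMTV-luciferase cells had 16 hr at 37C without CO2, exposed to test compounds and 0.5 nM R1881 final.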

[8] = molecular target: Androgen receptor (Homo sapiens) (UniProt P10275); test: qHTS assay to identify small molecule antagonists of the androgen receptor (AR) signaling pathway using the MDA cell line in the presence of 0.5 nM R1881 (AID 1259243); further: nearly all actives have a fitted effect of over 50% in size
Androgen receptor (Homo sapiens), sequence (P10275 whole entry, looked up): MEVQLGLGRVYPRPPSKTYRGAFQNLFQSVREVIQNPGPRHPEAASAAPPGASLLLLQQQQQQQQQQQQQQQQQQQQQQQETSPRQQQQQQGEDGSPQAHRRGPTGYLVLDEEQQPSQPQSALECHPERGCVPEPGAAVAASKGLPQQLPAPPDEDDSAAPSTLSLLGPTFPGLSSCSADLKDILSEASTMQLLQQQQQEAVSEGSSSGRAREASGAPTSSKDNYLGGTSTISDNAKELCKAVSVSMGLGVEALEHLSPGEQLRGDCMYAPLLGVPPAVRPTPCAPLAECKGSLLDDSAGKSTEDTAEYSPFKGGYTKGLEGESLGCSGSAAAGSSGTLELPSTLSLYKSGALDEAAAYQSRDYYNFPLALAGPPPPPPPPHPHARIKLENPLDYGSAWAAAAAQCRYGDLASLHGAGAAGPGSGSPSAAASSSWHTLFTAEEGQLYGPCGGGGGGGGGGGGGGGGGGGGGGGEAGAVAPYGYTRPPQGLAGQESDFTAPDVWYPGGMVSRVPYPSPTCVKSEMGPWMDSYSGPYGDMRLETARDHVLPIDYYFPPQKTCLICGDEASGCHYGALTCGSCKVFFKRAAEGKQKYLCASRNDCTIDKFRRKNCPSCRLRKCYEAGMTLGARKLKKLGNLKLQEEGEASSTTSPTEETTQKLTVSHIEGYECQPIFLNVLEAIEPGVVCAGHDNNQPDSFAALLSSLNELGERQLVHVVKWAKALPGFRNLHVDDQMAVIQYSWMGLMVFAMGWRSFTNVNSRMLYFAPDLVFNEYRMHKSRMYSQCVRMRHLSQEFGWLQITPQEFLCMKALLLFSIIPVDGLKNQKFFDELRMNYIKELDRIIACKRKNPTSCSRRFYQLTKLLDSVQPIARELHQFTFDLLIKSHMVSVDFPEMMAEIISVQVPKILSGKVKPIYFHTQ
Outline: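 Luminescent reporter readout (ONE-Glo, 30 min, room temperature) after 16 hr co-treatment of MDA-kb2 cells with test compounds and 0.5 nM R1881 final, at 37C without CO2. The MMTV-driven luciferase responds to both AR and GR.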

[9] = qHTS assay to identify small molecule phospholipidosis (PLD) inducers (AID 1259344; active means well fitted curve in the direction sought with a large enough effect; an effect the other way counts as inactive or inconclusive)
Outline: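 Phospholipid accumulation was scored by imaging: fixed, Hoechst-counterstained HepG2 cells stained with LipidTOX Red after 24 h compound exposure at 37 C. Read-outs were pit count and pit intensity per well or per cell, with amiodarone and DMSO controls.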

[10] = qHTS assay to identify small molecule HDAC inhibitors (AID 1259364); further: top concentration of the series differs between compounds; nearly all actives have a fitted effect of over 45% in size
Outline: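 Luminescence read after 30 min room-temperature HDAC-Glo incubation measures cellular class I/II HDAC activity. Compounds were applied for 2 hr at 37 C to HCT-116 wild-type cells seeded the day before.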

[11] = qHTS assay to identify small molecule HDAC inhibitors - cell viability counter screen (AID 1259365)
Outline: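 Luminescence from CellTiter-Glo, developed 30min at room temperature, reports viability of wild-type HCT-116 cells treated 2hr with compounds at 37 C and 5% CO2 after overnight plating.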

[12] = qHTS assay to identify small molecule agonists of the sonic hedgehog signaling (Shh) pathway - cell viability counter screen (AID 1259366); further: nearly all actives have a fitted effect of over 50% in size
Outline: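 Cytotoxicity counter screen run in the same wells as the Shh reporter assay. NIH/3T3 cells carrying a Gli1 response element–driven luciferase were treated with DMSO-dissolved compounds for 24hr, and live-cell protease activity was measured with CellTiter-Fluor.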

[13] = qHTS assay to identify small molecule antagonists of the sonic hedgehog signaling (Shh) pathway - cell viability counter screen (AID 1259367); further: nearly all actives have a fitted effect of over 55% in size
Outline: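 Viability was read by CellTiter-Fluor fluorescence in the same wells, reagent added 23 hr into compound treatment and incubated 1 hr at 37C. The 3T3 Gli1-Luc reporter cells (2,000/well) received conditioned medium after compound and ran 24 hr.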

[14] = qHTS assay to identify small molecule agonists of the sonic hedgehog signaling (Shh) pathway (AID 1259368; calls by dose curve;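 further: NIH/3T3-derived 3T3Gli1-Luc cells carrying a stable Gli1-driven firefly luciferase reporter; series mostly up to about 92 µM; nearly all actives have a fitted effect of over 15% in size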)
Outline: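 Luminescence was read after 30 min at room temperature with luciferase reagent. Before that, 3T3Gli1-Luc cells (NIH/3T3 clone, stable Gli1-Luc reporter; 2,000/well) were exposed to compounds for 24 hr at 37C, 5% CO2, compounds being added 4 hr post-plating.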

[15] = qHTS assay to identify small molecule antagonists of the sonic hedgehog signaling (Shh) pathway (AID 1259369; calls by dose curve; further: nearly all actives have a fitted effect of over 45% in size)
Outline: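 Antagonist mode: compound added to 3T3 Gli1-Luc cells followed by conditioned-medium stimulation, 24 h at 37 C, 5% CO2. Inhibition taken as loss of Gli1-driven luciferase luminescence.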

[16] = molecular target: Estrogen receptor beta (Homo sapiens) (UniProt Q92731); test: qHTS assay to identify small molecule agonists of the estrogen receptor beta (ER-beta) signaling pathway (AID 1259377; active means well fitted activation curve with a large enough effect in the signal ratio in the repeat runs, not every such curve was filed as active; the % refers to the signal ratio)
Estrogen receptor beta (Homo sapiens), sequence (Q92731 whole entry, looked up): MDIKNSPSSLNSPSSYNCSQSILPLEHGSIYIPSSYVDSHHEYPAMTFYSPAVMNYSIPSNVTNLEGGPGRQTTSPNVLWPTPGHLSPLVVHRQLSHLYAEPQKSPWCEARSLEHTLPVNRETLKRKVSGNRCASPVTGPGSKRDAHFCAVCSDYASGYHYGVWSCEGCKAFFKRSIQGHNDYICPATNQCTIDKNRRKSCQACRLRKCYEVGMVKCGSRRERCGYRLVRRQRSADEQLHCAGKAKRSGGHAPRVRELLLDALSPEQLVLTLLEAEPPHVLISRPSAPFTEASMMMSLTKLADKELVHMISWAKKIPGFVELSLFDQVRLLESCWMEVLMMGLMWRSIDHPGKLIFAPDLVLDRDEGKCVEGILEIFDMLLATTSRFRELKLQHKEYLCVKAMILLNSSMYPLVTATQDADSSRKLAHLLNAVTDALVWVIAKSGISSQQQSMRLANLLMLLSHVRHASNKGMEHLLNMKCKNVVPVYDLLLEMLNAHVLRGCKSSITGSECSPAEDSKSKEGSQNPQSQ
Outline: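 HEK293T ER-beta-UAS-bla; 2% charcoal-stripped FBS; cells pre-incubated 6 hr, compound 16 hr, 37C/5% CO2; LiveBLAzer B/G FRET substrate 2 h RT; fluorescence intensity read.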

[17] = qHTS assay to identify small molecule agonists of the androgen receptor (AR) signaling pathway in the presence of an antagonist - cell viability counter screen (AID 1259379);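 further: MDA-kb2 human breast cancer cells carrying an MMTV luciferase reporter; series mostly up to about 92 µM; nearly all actives have a fitted effect of over 25% in size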
Outline: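 Cytotoxicity counter-screen run in the same wells as the nilutamide-challenged (3.0 µM final) AR agonist assay in MDA-kb2 cells. Compounds tested at 15 concentrations for 16 h, 37 °C without CO2; CellTiter-Fluor fluorescence read.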

[18] = qHTS assay to identify small molecule agonists of the estrogen receptor beta (ER-beta) signaling pathway - cell viability counter screen (AID 1259380); further: nearly all actives have a fitted effect of over 30% in size
Outline: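 Cell viability counter screen: CellTiter-Glo luminescence (30 min, room temperature) measured in the same wells as the beta-lactamase readout, after 16 hr compound exposure at 37C of ER-beta-bla HEK293T cells in 2% charcoal-stripped FBS medium.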

[19] = molecular target: Estrogen receptor (Homo sapiens) (UniProt P03372); test: qHTS assay to identify small molecule antagonists of the estrogen receptor alpha (ER-alpha) signaling pathway using the BG1 cell line in the presence of 0.1 nM 17-beta-estradiol (AID 1259244); further: nearly all actives have a fitted effect of over 50% in size
Estrogen receptor (Homo sapiens), sequence (P03372 whole entry, looked up): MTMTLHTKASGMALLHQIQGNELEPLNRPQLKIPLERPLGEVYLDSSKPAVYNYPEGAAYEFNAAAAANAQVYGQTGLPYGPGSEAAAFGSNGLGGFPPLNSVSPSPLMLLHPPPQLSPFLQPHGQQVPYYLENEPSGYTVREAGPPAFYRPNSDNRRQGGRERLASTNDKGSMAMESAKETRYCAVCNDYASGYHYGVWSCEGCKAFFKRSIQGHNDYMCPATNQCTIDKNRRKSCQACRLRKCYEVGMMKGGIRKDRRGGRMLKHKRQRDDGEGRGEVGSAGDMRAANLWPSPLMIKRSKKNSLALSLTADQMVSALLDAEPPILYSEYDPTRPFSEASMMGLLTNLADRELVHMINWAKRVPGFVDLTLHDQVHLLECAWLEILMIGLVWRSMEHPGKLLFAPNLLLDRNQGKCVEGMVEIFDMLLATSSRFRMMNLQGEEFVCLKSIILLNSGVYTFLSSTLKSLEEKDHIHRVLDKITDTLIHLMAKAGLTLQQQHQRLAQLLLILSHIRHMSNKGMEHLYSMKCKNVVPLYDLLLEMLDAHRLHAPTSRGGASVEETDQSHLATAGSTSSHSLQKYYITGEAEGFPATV
Outline: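 Luciferase luminescence (ONE-Glo, 30 min at room temperature) was read after 22 hr at 37C exposure to compounds plus 17beta-estradiol at 0.1 nM final. Cells were VM7Luc4E2 with endogenous ER-alpha and an ERE-driven luciferase, pre-cultured 5 days in hormone-depleted medium.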

[20] = molecular target: Estrogen receptor beta (Homo sapiens) (UniProt Q92731); test: qHTS assay to identify small molecule antagonists of the estrogen receptor beta (ER-beta) signaling pathway (AID 1259378; active means well fitted inhibition curve with a large enough effect in the signal ratio in the repeat runs, not every such curve was filed as active; the % refers to the signal ratio)
Outline: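 Antagonist mode: compounds added to beta-lactamase reporter HEK293T ER-beta-UAS cells stimulated with E2 (1nM final), 16 hr at 37C. LiveBLAzer B/G FRET substrate, 2 hours room temperature, fluorescence read-out.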

Measured: Potency

CC(=O)O[C@@H]1CC2CCC1(C)C2(C)C (stereo partly drawn)
inactive: [1] | [2] | [3] | [4] | [5] | [6] | [7] | [8] | [9] | [10] | [11] | [12] | [13] | [14] | [15] | [16] | [17] | [18]

CC(C)COC(=O)c1ccccc1
inactive: [1] | [2] | [3] | [4] | [5] | [6] | [7] | [8] | [19] | [10] | [12] | [13] | [15] | [17] | [18]

CCCCCCCCCCCCCCC(=O)NC(CO)CCCCCCCCCCCCCC (stereo not drawn)
inactive: [1] | [2] | [3] | [4] | [5] | [6] | [7] | [19] | [10] | [11] | [12] | [13] | [14] | [15] | [16] | [20] | [17] | [18]

CCCCOCC(C)O (stereo not drawn)
inactive: [1] | [2] | [3] | [4] | [5] | [6] | [7] | [19] | [10] | [11] | [12] | [13] | [14] | [15] | [17] | [18]

CC(=O)N[C@@H](CO)C(=O)N[C@@H](CC(=O)O)C(=O)N[C@@H](CCCCN)C(=O)N1CCC[C@H]1C(=O)O (Ac-SDKP-OH)
inactive: [1] | [2] | [3] | [4] | [5] | [6] | [7] | [8] | [10] | [11] | [12] | [13] | [14] | [15] | [17]

COc1ccc2c(c1)c1c3n2CCN(C)C3=NCC1
inactive: [1] | [2] | [3] | [4] | [5] | [6] | [7] | [19] | [9] | [10] | [12] | [13] | [14] | [15] | [17] | [18]

COc1cc(OC)nc(O[C@H](C(=O)O)C(OC)(c2ccccc2)c2ccccc2)n1
inactive: [1] | [2] | [3] | [4] | [5] | [6] | [7] | [8] | [19] | [10] | [11] | [12] | [13] | [15] | [20] | [17] | [18]

COc1cc2c(cc1OC)CN(C(=O)[C@H](C)N[C@@H](CCc1ccccc1)C(=O)O)[C@H](C(=O)O)C2
inactive: [1] | [2] | [3] | [4] | [5] | [6] | [7] | [19] | [10] | [11] | [12] | [13] | [14] | [15] | [16] | [20] | [17] | [18]
